The values that follow come from paper PMC7862700, “An all-to-all approach to the identification of sequence-specific readers for epigenetic DNA modifications on cytosine”.

Common to all, as to experiment: DAPPL (digital affinity profiling via proximity ligation, sequencing); 10 mM Tris-HCl pH 7.5, 50 mM NaCl, 1 mM DTT, 4% glycerol, room temperature, 30 min; GST-TFs on glutathione beads, 16-mer random dsDNA library, 0.1% formaldehyde crosslink after washing; high values mean tight binding
In one assay the target is T1, FEV (Homo sapiens, UniProt Q99581 1-238).
T1 sequence: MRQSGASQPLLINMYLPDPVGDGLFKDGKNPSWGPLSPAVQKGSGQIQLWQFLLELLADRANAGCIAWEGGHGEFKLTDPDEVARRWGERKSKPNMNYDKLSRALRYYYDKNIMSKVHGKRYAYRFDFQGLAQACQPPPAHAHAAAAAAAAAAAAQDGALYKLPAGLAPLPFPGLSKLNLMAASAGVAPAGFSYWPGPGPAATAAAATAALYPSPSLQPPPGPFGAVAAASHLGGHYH
Conditions: protein: recombinant; tags: N-terminal GST; dsDNA, one strand shown. Put shortly: (§1)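 Pools were built from human transcription factors expressed in yeast as GST fusions, captured on glutathione beads and DNA-barcoded, along with a tag-only sample. Incubation with 200 nmole of a 16-mer random double-stranded DNA library lasted 30 min at room temperature in Tris/NaCl/DTT/glycerol buffer, and was followed by washing, 0.1% formaldehyde crosslinking, proximity ligation, PCR amplification and Illumina NextSeq500 sequencing. Binding signal is the quotient of each hexamer's read frequency for a factor and its frequency for the tag-only sample.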

In another assay the target is ETV5 (Homo sapiens, UniProt P41161 1-510). The following applies: protein: recombinant; tags: N-terminal GST; dsDNA, one strand shown. Put shortly: as §1
Another assay concerns the target HSF1 (Homo sapiens, UniProt Q00613 1-529). The following applies: protein: recombinant; tags: N-terminal GST; chain copies: 3; dsDNA, one strand shown. The method, boiled down: as §1
For the next assay, the target named is T2, SPIC (Homo sapiens, UniProt Q8N5J4 1-248).
T2 sequence: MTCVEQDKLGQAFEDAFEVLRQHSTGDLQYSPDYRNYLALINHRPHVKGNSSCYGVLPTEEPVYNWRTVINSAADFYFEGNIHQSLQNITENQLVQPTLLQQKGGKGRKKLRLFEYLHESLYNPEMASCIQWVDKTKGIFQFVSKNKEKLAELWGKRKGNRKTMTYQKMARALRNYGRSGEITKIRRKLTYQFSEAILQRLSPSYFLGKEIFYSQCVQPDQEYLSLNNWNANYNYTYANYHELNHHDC
The following applies: protein: recombinant; tags: N-terminal GST; dsDNA, one strand shown. Put shortly:
as §1

Another assay concerns the target ELF4 (Homo sapiens, UniProt Q99607 1-663). The following applies: protein: recombinant; tags: N-terminal GST; dsDNA, one strand shown. The method, boiled down: as §1
The target of another assay is T3, ELK4 (Homo sapiens, UniProt P28324-2 1-405).
T3 sequence: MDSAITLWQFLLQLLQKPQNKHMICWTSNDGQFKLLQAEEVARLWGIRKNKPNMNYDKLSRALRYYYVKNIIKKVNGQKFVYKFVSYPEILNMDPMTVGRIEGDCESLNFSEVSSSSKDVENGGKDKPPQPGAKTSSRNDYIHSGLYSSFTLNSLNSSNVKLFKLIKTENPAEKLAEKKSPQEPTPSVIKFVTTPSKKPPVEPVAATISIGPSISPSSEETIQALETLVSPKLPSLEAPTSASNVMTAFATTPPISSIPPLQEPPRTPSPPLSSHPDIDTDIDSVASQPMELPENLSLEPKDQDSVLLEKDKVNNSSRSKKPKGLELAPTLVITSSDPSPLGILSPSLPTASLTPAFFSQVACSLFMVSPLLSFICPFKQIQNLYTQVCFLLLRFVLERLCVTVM
Conditions: protein: recombinant; tags: N-terminal GST; dsDNA, one strand shown. Put shortly:
as §1

The next assay has as its target T4, ETV2 (Homo sapiens, UniProt O00321 1-342).
T4 sequence: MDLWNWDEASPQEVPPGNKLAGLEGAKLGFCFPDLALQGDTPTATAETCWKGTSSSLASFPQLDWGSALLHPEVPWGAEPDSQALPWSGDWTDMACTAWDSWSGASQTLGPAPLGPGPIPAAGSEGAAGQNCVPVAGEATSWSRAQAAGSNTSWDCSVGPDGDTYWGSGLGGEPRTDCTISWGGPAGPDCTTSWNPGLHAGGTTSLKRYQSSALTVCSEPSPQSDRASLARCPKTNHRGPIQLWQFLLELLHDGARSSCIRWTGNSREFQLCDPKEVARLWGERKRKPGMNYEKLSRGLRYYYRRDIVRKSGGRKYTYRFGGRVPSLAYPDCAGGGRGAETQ
Conditions: protein: recombinant; tags: N-terminal GST; dsDNA, one strand shown. Put shortly: as §1

The target in the next assay is T5, ELF3 (Homo sapiens, UniProt P78545 1-371).
T5 sequence: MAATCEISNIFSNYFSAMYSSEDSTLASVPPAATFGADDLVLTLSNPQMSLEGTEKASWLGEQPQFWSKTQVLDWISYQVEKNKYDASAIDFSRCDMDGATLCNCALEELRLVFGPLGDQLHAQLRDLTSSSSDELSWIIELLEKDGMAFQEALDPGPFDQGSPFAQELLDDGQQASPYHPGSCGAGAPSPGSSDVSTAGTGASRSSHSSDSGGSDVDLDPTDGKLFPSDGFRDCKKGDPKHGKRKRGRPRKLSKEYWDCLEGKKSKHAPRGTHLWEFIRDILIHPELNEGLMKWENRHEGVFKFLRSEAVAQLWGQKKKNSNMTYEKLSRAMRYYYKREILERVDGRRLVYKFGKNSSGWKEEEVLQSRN
The following applies: protein: recombinant; tags: N-terminal GST; dsDNA, one strand shown. Put shortly: as §1

Another assay has as its target CRX (Homo sapiens, UniProt O43186 1-299). The following applies: protein: recombinant; tags: N-terminal GST; dsDNA, one strand shown. The method, boiled down: as §1
A further assay concerns the target ETV1 (Homo sapiens, UniProt P50549 1-477). The following applies: protein: recombinant; tags: N-terminal GST; dsDNA, one strand shown. Put shortly:
as §1

For another assay, the target named is T6, ERF (Homo sapiens, UniProt P50548 1-548).
T6 sequence: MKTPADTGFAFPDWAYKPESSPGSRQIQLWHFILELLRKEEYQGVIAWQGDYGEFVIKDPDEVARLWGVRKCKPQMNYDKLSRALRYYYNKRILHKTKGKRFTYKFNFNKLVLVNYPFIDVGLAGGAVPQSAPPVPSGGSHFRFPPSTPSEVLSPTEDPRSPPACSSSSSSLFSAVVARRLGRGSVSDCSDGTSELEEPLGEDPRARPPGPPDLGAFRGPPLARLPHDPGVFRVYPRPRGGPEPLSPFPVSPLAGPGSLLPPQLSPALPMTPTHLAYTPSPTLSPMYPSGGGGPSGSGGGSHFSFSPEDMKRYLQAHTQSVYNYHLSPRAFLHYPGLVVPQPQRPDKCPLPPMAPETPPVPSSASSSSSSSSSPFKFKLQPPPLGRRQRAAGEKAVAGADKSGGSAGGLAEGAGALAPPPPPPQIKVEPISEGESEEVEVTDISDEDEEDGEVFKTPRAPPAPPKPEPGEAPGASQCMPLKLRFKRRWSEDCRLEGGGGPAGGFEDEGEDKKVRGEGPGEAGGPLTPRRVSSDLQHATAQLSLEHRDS
The following applies: protein: recombinant; tags: N-terminal GST; dsDNA, one strand shown. The method, boiled down:
as §1

A further assay addresses T7, ETV3L (Homo sapiens, UniProt Q6ZN32 1-361).
T7 sequence: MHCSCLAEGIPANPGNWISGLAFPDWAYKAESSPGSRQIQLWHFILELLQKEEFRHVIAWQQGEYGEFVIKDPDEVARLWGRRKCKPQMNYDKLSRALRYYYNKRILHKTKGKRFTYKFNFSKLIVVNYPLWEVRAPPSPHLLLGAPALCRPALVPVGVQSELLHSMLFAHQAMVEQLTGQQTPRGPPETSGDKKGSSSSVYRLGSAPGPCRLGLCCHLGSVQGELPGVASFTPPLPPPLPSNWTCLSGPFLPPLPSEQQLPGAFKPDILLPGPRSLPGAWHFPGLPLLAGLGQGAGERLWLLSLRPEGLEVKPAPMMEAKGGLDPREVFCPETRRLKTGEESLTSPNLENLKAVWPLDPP
The following applies: protein: recombinant; tags: N-terminal GST; dsDNA, one strand shown. Put shortly:
as §1

A further assay deals with T8, ETS2 (Homo sapiens, UniProt P15036 1-469).
T8 sequence: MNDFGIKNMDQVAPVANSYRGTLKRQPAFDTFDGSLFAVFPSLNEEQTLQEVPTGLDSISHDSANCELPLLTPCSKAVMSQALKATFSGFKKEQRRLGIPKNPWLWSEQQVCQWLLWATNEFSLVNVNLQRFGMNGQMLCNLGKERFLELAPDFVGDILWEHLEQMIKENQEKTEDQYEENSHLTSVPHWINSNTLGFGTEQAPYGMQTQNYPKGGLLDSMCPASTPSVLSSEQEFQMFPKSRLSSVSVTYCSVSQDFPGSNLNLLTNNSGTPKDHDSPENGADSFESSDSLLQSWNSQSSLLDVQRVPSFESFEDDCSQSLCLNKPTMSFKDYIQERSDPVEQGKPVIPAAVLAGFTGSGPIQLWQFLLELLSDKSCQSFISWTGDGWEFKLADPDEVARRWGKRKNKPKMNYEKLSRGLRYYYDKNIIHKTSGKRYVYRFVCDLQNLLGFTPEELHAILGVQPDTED
The following applies: protein: recombinant; tags: N-terminal GST; dsDNA, one strand shown. The method, boiled down:
as §1

A further assay concerns the target T9, SPDEF (Homo sapiens, UniProt O95238 1-335).
T9 sequence: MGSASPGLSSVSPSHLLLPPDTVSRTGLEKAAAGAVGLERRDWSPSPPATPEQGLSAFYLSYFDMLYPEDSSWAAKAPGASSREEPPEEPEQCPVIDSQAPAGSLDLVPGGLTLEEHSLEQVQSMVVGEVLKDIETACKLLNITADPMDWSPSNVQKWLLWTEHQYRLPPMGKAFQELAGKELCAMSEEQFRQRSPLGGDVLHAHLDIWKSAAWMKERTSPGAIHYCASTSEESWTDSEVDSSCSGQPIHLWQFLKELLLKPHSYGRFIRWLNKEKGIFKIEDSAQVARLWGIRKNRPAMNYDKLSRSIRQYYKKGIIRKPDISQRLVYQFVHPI
The following applies: protein: recombinant; tags: N-terminal GST; dsDNA, one strand shown. Put shortly:
as §1

In another assay the target is T10, ETV7 (Homo sapiens, UniProt Q9Y603 1-341).
T10 sequence: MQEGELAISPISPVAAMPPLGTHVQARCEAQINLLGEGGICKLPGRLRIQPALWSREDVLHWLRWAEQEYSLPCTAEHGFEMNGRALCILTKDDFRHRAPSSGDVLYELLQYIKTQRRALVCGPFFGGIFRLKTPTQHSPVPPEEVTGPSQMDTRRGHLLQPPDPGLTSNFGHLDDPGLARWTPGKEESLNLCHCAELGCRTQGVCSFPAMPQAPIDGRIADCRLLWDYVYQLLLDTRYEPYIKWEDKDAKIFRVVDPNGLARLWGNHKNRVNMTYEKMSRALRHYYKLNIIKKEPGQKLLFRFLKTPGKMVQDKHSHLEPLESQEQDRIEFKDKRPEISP
The following applies: protein: recombinant; tags: N-terminal GST; dsDNA, one strand shown. The method, boiled down:
as §1

The target of a further assay is T11, ELF5 (Homo sapiens, UniProt Q9UKW6-2 1-255).
T11 sequence: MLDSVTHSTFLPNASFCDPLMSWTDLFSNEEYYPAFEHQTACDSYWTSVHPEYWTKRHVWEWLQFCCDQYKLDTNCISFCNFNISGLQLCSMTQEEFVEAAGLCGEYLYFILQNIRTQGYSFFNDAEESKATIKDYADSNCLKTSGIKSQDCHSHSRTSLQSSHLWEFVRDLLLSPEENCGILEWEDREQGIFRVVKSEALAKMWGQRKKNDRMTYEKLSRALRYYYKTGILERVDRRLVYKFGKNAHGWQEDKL
Conditions: protein: recombinant; tags: N-terminal GST; dsDNA, one strand shown. Put shortly:
as §1

The target of another assay is T12, ETV3 (Homo sapiens, UniProt P41162-2 1-143).
T12 sequence: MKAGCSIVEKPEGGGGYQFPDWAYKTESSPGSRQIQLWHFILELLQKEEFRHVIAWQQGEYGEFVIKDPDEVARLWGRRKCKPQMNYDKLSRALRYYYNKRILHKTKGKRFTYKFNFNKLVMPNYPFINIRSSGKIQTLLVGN
The following applies: protein: recombinant; tags: N-terminal GST; dsDNA, one strand shown. The method, boiled down: as §1

A further assay addresses ETV6 (Homo sapiens, UniProt P41212 1-452). Conditions: protein: recombinant; tags: N-terminal GST; dsDNA, one strand shown. Put shortly:
as §1

CRX, sequence (O43186 whole entry): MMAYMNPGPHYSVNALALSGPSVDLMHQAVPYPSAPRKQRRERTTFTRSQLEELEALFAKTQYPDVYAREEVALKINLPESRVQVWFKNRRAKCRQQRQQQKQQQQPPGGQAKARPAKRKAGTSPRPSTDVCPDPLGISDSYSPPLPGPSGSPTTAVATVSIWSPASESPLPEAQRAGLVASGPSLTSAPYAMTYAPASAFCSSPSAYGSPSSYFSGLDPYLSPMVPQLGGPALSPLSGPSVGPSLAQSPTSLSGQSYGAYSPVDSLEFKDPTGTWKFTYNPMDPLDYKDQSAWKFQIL
HSF1, sequence (Q00613 whole entry): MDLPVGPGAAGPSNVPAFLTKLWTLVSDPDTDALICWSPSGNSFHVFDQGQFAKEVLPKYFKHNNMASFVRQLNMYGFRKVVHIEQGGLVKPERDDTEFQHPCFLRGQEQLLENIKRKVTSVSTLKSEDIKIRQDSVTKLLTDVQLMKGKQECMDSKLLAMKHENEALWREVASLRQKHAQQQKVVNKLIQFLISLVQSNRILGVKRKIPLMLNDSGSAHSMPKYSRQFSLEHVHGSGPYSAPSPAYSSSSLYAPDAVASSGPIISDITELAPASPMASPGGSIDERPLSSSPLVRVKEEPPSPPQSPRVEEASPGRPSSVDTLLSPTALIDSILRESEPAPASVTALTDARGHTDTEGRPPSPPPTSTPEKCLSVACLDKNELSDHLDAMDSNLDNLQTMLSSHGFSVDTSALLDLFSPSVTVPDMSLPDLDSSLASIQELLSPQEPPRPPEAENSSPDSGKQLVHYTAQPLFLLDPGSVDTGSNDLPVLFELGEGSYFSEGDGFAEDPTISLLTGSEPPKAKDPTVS
ETV6, sequence (P41212 whole entry): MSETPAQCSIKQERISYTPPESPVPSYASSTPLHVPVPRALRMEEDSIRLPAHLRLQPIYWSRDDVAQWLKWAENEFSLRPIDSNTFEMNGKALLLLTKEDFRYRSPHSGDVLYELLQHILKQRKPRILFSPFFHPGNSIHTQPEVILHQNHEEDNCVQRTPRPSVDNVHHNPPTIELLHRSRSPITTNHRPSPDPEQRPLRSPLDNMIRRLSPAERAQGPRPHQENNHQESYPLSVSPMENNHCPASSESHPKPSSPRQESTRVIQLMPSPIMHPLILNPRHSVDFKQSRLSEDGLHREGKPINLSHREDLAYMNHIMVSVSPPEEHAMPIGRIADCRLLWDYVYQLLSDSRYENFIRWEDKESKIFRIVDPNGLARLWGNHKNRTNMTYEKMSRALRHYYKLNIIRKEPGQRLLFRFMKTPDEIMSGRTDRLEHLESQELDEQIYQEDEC
ETV1, sequence (P50549 whole entry): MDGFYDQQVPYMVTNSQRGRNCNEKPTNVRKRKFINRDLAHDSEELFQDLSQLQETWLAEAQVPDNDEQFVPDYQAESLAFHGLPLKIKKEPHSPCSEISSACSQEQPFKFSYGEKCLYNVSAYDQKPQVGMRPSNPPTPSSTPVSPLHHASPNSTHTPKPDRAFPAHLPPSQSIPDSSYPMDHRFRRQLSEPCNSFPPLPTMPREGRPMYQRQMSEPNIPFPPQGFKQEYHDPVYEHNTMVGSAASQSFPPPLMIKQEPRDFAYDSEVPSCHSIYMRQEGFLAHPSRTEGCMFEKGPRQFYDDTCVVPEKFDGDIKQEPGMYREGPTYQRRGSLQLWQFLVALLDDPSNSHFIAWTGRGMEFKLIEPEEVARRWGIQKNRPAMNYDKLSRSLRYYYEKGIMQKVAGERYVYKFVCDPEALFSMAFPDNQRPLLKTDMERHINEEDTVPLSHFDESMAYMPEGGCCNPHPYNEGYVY
ELF4, sequence (Q99607 whole entry): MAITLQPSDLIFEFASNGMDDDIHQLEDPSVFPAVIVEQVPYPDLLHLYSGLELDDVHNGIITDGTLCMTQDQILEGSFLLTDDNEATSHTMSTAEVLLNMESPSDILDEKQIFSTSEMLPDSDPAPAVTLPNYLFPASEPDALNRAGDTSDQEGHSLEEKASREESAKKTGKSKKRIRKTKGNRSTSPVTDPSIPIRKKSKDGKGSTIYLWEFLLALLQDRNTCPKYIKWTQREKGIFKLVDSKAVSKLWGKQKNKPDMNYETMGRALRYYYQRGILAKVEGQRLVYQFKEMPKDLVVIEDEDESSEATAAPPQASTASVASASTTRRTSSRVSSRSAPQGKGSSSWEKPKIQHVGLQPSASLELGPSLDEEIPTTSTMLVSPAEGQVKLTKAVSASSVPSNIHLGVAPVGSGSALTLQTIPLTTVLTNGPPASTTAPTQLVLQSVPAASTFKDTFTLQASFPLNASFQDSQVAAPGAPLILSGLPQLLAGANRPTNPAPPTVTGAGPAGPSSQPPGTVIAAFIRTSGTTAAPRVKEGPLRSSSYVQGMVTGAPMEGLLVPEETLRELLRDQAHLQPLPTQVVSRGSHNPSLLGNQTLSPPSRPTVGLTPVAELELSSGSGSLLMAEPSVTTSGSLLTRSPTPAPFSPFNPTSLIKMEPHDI
ETV5, sequence (P41161 whole entry): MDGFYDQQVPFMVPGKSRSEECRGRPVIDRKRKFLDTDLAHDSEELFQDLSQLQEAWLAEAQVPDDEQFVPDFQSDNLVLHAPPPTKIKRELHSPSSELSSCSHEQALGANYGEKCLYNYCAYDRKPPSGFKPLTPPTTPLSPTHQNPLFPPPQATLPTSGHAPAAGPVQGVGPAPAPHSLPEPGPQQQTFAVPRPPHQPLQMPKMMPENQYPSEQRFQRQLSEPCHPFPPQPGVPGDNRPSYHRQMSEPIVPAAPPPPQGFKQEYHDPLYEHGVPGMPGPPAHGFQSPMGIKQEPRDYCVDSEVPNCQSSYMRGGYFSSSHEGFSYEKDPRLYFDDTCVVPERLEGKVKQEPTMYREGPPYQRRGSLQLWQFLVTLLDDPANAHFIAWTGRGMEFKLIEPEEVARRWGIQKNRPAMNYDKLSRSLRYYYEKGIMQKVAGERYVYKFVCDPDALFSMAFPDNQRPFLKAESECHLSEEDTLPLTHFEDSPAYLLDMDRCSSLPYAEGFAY

As to CCTTTA, the binding signal in the assay with FEV is 1.3 fold enrichment (6-mer frequency, TF over GST control); with ETV5, 1.22 fold enrichment (6-mer frequency, TF over GST control); in the assay with HSF1, 1.31 fold enrichment (6-mer frequency, TF over GST control); in the assay with SPIC, 1.32 fold enrichment (6-mer frequency, TF over GST control); with ELF4, 1.35 fold enrichment (6-mer frequency, TF over GST control); with ELK4, 1.42 fold enrichment (6-mer frequency, TF over GST control). Besides, the binding signal with ETV2 is 1.34 fold enrichment (6-mer frequency, TF over GST control); with ELF3, 1.51 fold enrichment (6-mer frequency, TF over GST control); in the assay with CRX it was 1.57 fold enrichment (6-mer frequency, TF over GST control); in the assay with ETV1, 1.37 fold enrichment (6-mer frequency, TF over GST control); with ERF it was 1.34 fold enrichment (6-mer frequency, TF over GST control); with ETV3L, 1.38 fold enrichment (6-mer frequency, TF over GST control). Moreover, the binding signal is 1.32 fold enrichment (6-mer frequency, TF over GST control) with ETS2; 1.38 fold enrichment (6-mer frequency, TF over GST control) in the assay with SPDEF; 1.23 fold enrichment (6-mer frequency, TF over GST control) with ETV7; 1.41 fold enrichment (6-mer frequency, TF over GST control) with ELF5; 1.33 fold enrichment (6-mer frequency, TF over GST control) with ETV3; 1.41 fold enrichment (6-mer frequency, TF over GST control) with ETV6.
